{"source": "PubChem BioAssay (EPA / NIEHS)", "note": "Activity calls are given as the source filed them. Rule for the calls: active = hit-call score of the fitted dose curve at least 0.9, where 1 is the maximum; inactive = score below 0.9.", "data": [{"target": "Transcription factor E2F1 (Homo sapiens) (UniProt Q01094)", "sequence (Q01094 whole entry, looked up)": "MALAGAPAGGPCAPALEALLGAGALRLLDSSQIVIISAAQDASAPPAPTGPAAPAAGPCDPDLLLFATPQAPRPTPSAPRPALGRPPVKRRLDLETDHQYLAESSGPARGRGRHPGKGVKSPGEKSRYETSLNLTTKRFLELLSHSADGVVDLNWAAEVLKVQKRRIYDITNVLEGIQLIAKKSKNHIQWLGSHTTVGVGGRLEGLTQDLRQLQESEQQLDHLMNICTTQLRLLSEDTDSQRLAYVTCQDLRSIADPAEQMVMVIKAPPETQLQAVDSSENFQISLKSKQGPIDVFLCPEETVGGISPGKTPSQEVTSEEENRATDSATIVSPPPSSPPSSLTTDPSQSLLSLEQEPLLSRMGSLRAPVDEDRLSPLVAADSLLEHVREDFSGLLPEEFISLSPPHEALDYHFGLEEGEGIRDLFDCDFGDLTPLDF", "assay": "ATG_E2F_CIS: Attagene CIS-FACTORIAL HepG2 Assay for human E2F Transcription Factor 1 (AID 2282935)", "settings": "HepG2 Attagene cis-reporter, E2F reporter RNA transcripts; actives raise or lower the signal", "experimental": "ATG_CIS is a cell-based, multiplexed-readout assay that uses HepG2, a human liver cell line, with measurements taken at 24 hours after chemical dosing in a 24-well plate.ATG_E2F_CIS is one of 52 assay component(s) measured or calculated from the ATG_CIS assay. It is designed to make measurements of mRNA induction, a form of inducible reporter, as detected with fluorescence intensity signals by Reverse transcription polymerase chain reaction (RT-PCR) and Capillary electrophoresis technology.Data from the assay component ATG_E2F_CIS was analyzed into 1 assay endpoint. This assay endpoint, ATG_E2F_CIS, was analyzed with bidirectional fitting relative to DMSO as the negative control and baseline of activity. Using a type of inducible reporter, measures of mRNA for gain or loss-of-signal activity can be used to understand the reporter gene at the transcription factor-level as they relate to the gene E2F1. Furthermore, this assay endpoint can be referred to as a primary readout, because this assay has produced multiple assay endpoints where this one serves a reporter gene function. To generalize the intended target to other relatable targets, this assay endpoint is annotated to the dna binding intended target family, where the subfamily is E2F transcription factor.\nHuman liver HepG2 cells are transiently transfected with multiple reporter transcription units (MRTUs) in 6-well plates using FuGene 6 reagent (Roche; 3 ml FuGene/1 mg DNA). The MRTU constructs are regulated by a cis-regulating element (promoter). […] A major difference between the CIS and TRANS system is that in CIS activities of endogenous TFs are measured, whereas the TRANS assay evaluates changes in activities of exogenous, chimeric NR-Gal4 proteins. […] At the end of 24 hour incubation, total RNA was isolated using TriZol reagent (Invitrogen). The isolated RNA is then reverse-transcribed using oligo(dT) primer and Mo-MLV reverse transcriptase (Invitrogen) with DNAse I (Ambion) treatment for 30 min. The one-tenth of the produced cDNA was amplified by PCR using Taq DNA polymerase (Invitrogen) and two reporter sequence-specific primers. The PCR products were fluorescently labeled by primer extension with 6-arboxyfluorescein (6-FAM) 5'-labeled reporter sequence-specific primer (2 min at 95 C, 20 s at 68 C and 10 min at 72 C) and these products were digested with 5U of HpaI (New England Biolabs) for 2h at 37 C. The fragments were purified using Qiaquick PCR columns (Qiagen), analyzed on an ABI 3130xL genetic analyzer (Applied Biosystems) with peak positions identified by using a set of X-rhodamine (ROX)-labeled MapMarker1000 molecular weight standards (BioVentures). The raw capillary electrophoresis data was processed using Attagraph software (Attagene).", "values": [{"smiles": "C1=Cc2ccccc2C1", "outcome": "inactive"}, {"smiles": "CCc1ccc2c(c1)C(=O)c1ccccc1C2=O", "outcome": "inactive"}, {"smiles": "O=C(O)c1cc2ccccc2nc1C(=O)O", "outcome": "inactive"}, {"smiles": "CN1C(=O)N(C)C(O)C1O", "note": "(stereo not given)", "outcome": "inactive"}, {"smiles": "CCCCC/C=C\\C/C=C\\CCCCCCCC(=O)OC", "outcome": "inactive"}, {"smiles": "Nc1ccc(N=Nc2ccccc2)c(N)n1", "outcome": "inactive"}, {"smiles": "C/C=C\\C/C=C/CCCCCCCCOC(C)=O", "outcome": "inactive"}, {"smiles": "OCCN(CCO)c1ccccc1", "outcome": "inactive"}, {"smiles": "CCO[Si](CCCN=C=O)(OCC)OCC", "outcome": "inactive"}, {"smiles": "C[Si](C)(C)O[Si](O)(O)O", "outcome": "inactive"}, {"smiles": "Cc1ccc(N)c([N+](=O)[O-])c1", "outcome": "inactive"}, {"smiles": "CC(C)(c1cc(Br)c(OCCO)c(Br)c1)c1cc(Br)c(OCCO)c(Br)c1", "AC50": "36 µM (active)"}, {"smiles": "CC(=O)CC(N)=O", "outcome": "inactive"}, {"smiles": "O=C(O)CCCCCCCCCC(=O)O", "outcome": "inactive"}, {"smiles": "CC1(C)S[C@@H]2[C@H](NC(=O)COc3ccccc3)C(=O)N2[C@H]1C(=O)O", "outcome": "inactive"}, {"smiles": "CC(=O)OCCC1CCCCC1", "outcome": "inactive"}, {"smiles": "CC(C)=CCCC(C)C=O", "note": "(stereo not given)", "outcome": "inactive"}, {"smiles": "CC(=O)NS(=O)(=O)c1ccc(N)cc1", "outcome": "inactive"}, {"smiles": "C=CC(=O)NC(C)(C)CS(=O)(=O)O", "outcome": "inactive"}, {"smiles": "CCCCCCCCCCOC(C)=O", "outcome": "inactive"}, {"smiles": "CC(C)(C)c1ccc(OC(=O)c2ccccc2O)cc1", "outcome": "inactive"}, {"smiles": "O=S(=O)(Oc1ccc(Cl)cc1Cl)c1ccccc1", "outcome": "inactive"}, {"smiles": "NC(=O)N=NC(N)=O", "outcome": "inactive"}, {"smiles": "CC(=O)Nc1nnc(S(N)(=O)=O)s1", "outcome": "inactive"}, {"smiles": "O=C(c1ccccc1)c1ccc(O)c(O)c1O", "outcome": "inactive"}, {"smiles": "C=C(C)[C@@H]1CCC2=CCC[C@@H](C)[C@]2(C)C1", "outcome": "inactive"}, {"smiles": "C=CC=CC=CCCCCC", "outcome": "inactive"}, {"smiles": "CCCCC(CC)COCC1CO1", "note": "(stereo not given)", "outcome": "inactive"}, {"smiles": "O=c1cc[nH]c(=S)[nH]1", "outcome": "inactive"}, {"smiles": "CCCCCCCCCCCCCCCCCC#N", "outcome": "inactive"}, {"smiles": "CCOC(=O)[C@H](C)O", "outcome": "inactive"}, {"smiles": "Nc1ccc2cc3ccccc3cc2c1", "outcome": "inactive"}, {"smiles": "Nc1ccc(Cl)cc1Cl", "outcome": "inactive"}, {"smiles": "O=c1cc(-c2ccccc2)oc2ccccc12", "outcome": "inactive"}, {"smiles": "CC(C)C1=CC2=CC[C@@H]3[C@](C)(CCC[C@@]3(C)C(=O)O)[C@H]2CC1", "outcome": "inactive"}, {"smiles": "O=C(O)C(c1ccc(Cl)cc1)c1ccc(Cl)cc1", "outcome": "inactive"}, {"smiles": "COC(=O)c1ccc2cc(C(=O)OC)ccc2c1", "outcome": "inactive"}, {"smiles": "Cc1ccc(C2OC[C@@H]3OC(c4ccc(C)cc4)O[C@H]([C@H](O)CO)[C@@H]3O2)cc1", "note": "(stereo not given in full)", "outcome": "inactive"}, {"smiles": "CC1=NN(c2cc(S(=O)(=O)O)ccc2Cl)C(=O)C1N=Nc1ccccc1", "note": "(stereo not given)", "outcome": "inactive"}, {"smiles": "C=C(C)c1cccc(C(C)(C)N=C=O)c1", "outcome": "inactive"}]}]}
